Here are results for 23 molecules from PubChem BioAssay (NCATS).

Results filed as inconclusive are left out. Values without a mark were called inactive. The source made the active and inactive calls. The call rests on the fitted dose curve; in most records, active means well fitted inhibition curve with a large enough effect; inconclusive means small, poorly fitted or top-dose-only effect; inactive means flat fitted curve, though single readings scatter. Where a SMILES comes first, the peptide text is derived from it. Bridges are numbered along the chain shown (N, C = ends). [ ]: non-standard residue; d: D form. hArg = N=C(N)NCCCC[C@H](N)C(=O)O; Mpa = O=C(O)CCS

The nature of test [1]: Drug repurposing screens with cells derived from glioblastoma tumor samples (AID 1345199). Further: nearly all actives have a fitted effect of over 40% in size. The following applies: GBM patient neurospheres viability, ATP luminescence, 48 h. An outline of the steps: (§1)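 Primary testing used CD133+ neurospheres from four GBM patients, seven concentrations, 48 h exposure and ATP-based viability; confirmation added three slower-growing patient lines.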

The subject of the next test is astro (control astrocytes). Described as above. The following applies: viability, ATP luminescence, 48 h; series mostly up to 45.9 µM. An outline of the steps:
as §1

Setting [2] is: at 20 µM (top of the series), tumour line C.
[3] abbreviates: at 21.2 µM (top of the series), tumour line B.
Setting [4] is: at 21.2 µM (top of the series), tumour line D.
[5] abbreviates: at 21.3 µM (top of the series), tumour line A.
Where [6] appears, read: at 45.9 µM (top of the series), tumour line B.
The mark [7] stands for this setting: at 45.9 µM (top of the series), tumour line D.
The mark [8] stands for this setting: at 46 µM (top of the series), tumour line A.
The mark [9] stands for this setting: at 46.1 µM (top of the series), tumour line C.
On the % scale 0 is the no-effect control and ±100 the full control effect; potency means the concentration at half of the fitted maximal effect.

Turning to `C[n+]1ccccc1/C=N/O`, the activity, negative = cell killing in test [1] (setting [2]) is -23.9%; in test [1] (setting [3]) it was -15%; in test [1] (setting [4]) it was -26.7%; in test [1] (setting [5]), -10.2%. For the same molecule, the call with astro was inactive.
The matching figures for `CC(=O)[C@@]1(O)CC[C@H]2[C@@H]3C[C@H](C)C4=CC(=O)C=C[C@]4(C)[C@@]3(F)[C@@H](O)C[C@@]21C`: -10.6%, 4.4%, -1.22%, 13.1% and “inactive”.
Regarding `CN(C(=O)c1c(O)c2ccccc2n(C)c1=O)c1ccccc1`, the activity, negative = cell killing is -5.78% in test [1] (setting [6]), -11.8% in test [1] (setting [7]), -31.5% in test [1] (setting [8]) and -28.1% in test [1] (setting [9]). Also, the molecule was called inactive in the test with astro.
The matching figures for `CC(=O)N[C@@H](CC(C)C)C(=O)O`: -11.1%, -9.62%, -21.1%, -11.2% and “inactive”.
The matching figures for `CC1(C)S[C@@H]2[C@H](N=CN3CCCCCC3)C(=O)N2[C@H]1C(=O)O`: 0.648%, 9.1%, -11.3%, -4.3% and “inactive”.
The matching figures for `CCc1nnc(NS(=O)(=O)c2ccc(N)cc2)s1`: -21.8%, -9.53%, -28.8%, -20.9% and “inactive”.
As to `CC1(C)[C@@H](OC(=O)CCC(=O)O)CC[C@]2(C)[C@H]3C(=O)C=C4[C@@H]5C[C@@](C)(C(=O)O)CC[C@]5(C)CC[C@@]4(C)[C@]3(C)CC[C@@H]12`, the activity, negative = cell killing is -5.99% in test [1] (setting [2]), -8.6% in test [1] (setting [3]), -19.2% in test [1] (setting [4]) and -22.2% in test [1] (setting [5]). In addition, in the test with astro, the call was inactive.
Consider `CC(C(=O)O)c1ccc2c(c1)Cc1cccnc1O2` (stereo not given), for which the activity, negative = cell killing in test [1] (setting [6]) was 1.78%; in test [1] (setting [7]), -8.91%; in test [1] (setting [8]), -13.1%; in test [1] (setting [9]), -25.1%. Also, the outcome with astro was inactive.
In the case of `NC(=O)NC1NC(=O)NC1=O` (stereo not given), the activity, negative = cell killing is 1.99% in test [1] (setting [2]), 4.84% in test [1] (setting [3]), -17.3% in test [1] (setting [4]) and -7.96% in test [1] (setting [5]). For the same molecule, the call with astro was inactive.
The matching figures for `COCC(=O)Nc1c(I)c(C(=O)NCC(O)CO)c(I)c(C(=O)N(C)CC(O)CO)c1I` (stereo not given): 5.9%, -2.18%, -2.4%, -10.5% and “inactive”.
`CN1C[C@@H]2C[C@H]1CN2c1cc2c(cc1F)c(=O)c(C(=O)O)cn2C1CC1`: the activity, negative = cell killing is 4.99% in test [1] (setting [6]), -9.88% in test [1] (setting [7]), -19.7% in test [1] (setting [8]) and 3.73% in test [1] (setting [9]). Moreover, the molecule was classed as inactive in the test on astro.
The matching figures for `NC(=O)[C@@H]1CSSCCC(=O)N[C@@H](CCCCN=C(N)N)C(=O)NCC(=O)N[C@@H](CC(=O)O)C(=O)N[C@@H](Cc2c[nH]c3ccccc23)C(=O)N2CCC[C@H]2C(=O)N1` ([Mpa][hArg]GDWPC-NH2; disulfide 1-7): 1.12%, 4.68%, -11%, -19.2% and “inactive”.
The matching figures for `O=C(NCCCN1CCOCC1)c1ccc(Cl)cc1`: -1.61%, -16.9%, -28.4%, -13.2% and “inactive”.
The matching figures for `Cn1c([N+](=O)[O-])cnc1COC(N)=O`: -9.55%, -8.48%, -18.6%, -20.8% and “inactive”.
`NS(=O)(=O)c1cc2c(cc1C(F)(F)F)NCNS2(=O)=O`: the activity, negative = cell killing was -8.4% in test [1] (setting [2]), 8.4% in test [1] (setting [3]), -16.1% in test [1] (setting [4]) and -5.19% in test [1] (setting [5]). Besides, the outcome in the test on astro was inactive.
Consider `CCN(CC)CCOC(=O)C(c1ccccc1)c1ccccc1`, for which the activity, negative = cell killing was -13.3% in test [1] (setting [6]), -3.55% in test [1] (setting [7]), -25.1% in test [1] (setting [8]) and -20.1% in test [1] (setting [9]). Moreover, in the test with astro, the molecule was classed as inactive.
The matching figures for `CC(=O)N(CC(O)CO)c1c(I)c(C(=O)NCC(O)CO)c(I)c(C(=O)NCC(O)CO)c1I` (stereo not given): -2.73%, -8.17%, -31.6%, -23.8% and “inactive”.
The matching figures for `CCN(CC)S(=O)(=O)c1ccc(C(=O)O)cc1`: -12.2%, -3.35%, -16.8%, -15.2% and “inactive”.
For the molecule `CCN(CC)CC1CCCCN1CC(=O)N1c2ccccc2C(=O)Nc2cccnc21` (stereo not given), the activity, negative = cell killing in test [1] (setting [6]) was -15.7%; in test [1] (setting [7]), -5.02%; in test [1] (setting [9]) it was -18.7%. Further, in test [1] (tumour line A), the Potency is 20 µM (active). Further, the outcome with astro was inactive.
For the molecule `C1CCN2C[C@@H]3C[C@@H](CN4CCCC[C@@H]34)[C@H]2C1`, the activity, negative = cell killing was 4.02% in test [1] (setting [2]), -1.82% in test [1] (setting [3]), -18% in test [1] (setting [4]) and -22% in test [1] (setting [5]). In addition, the outcome in the test on astro was inactive.
`CCCCCOC(=O)Nc1nc(=O)n([C@@H]2O[C@H](C)[C@@H](O)[C@H]2O)cc1F`: the activity, negative = cell killing is 3.4% in test [1] (setting [6]), -3.99% in test [1] (setting [7]), -16.9% in test [1] (setting [8]) and 7.27% in test [1] (setting [9]). In addition, the call in the test with astro was inactive.
In the case of `O=c1[nH]c(=O)c2ccccc2o1`, the activity, negative = cell killing in test [1] (setting [6]) was -11%; in test [1] (setting [7]), -4.94%; in test [1] (setting [8]) it was -29.8%; in test [1] (setting [9]), -24.8%. The molecule was classed as inactive in the test on astro.
On to `CN[C@@H]1[C@H](O)[C@H](NC)[C@H]2O[C@@]3(O)C(=O)C[C@@H](C)O[C@H]3O[C@@H]2[C@H]1O`, for which the activity, negative = cell killing in test [1] (setting [2]) is -1.47%; in test [1] (setting [3]) it was -21.3%; in test [1] (setting [4]) it was 0.484%; in test [1] (setting [5]) it was -6.42%. In addition, the result in the test on astro was inactive.
